Drawing on PubChem BioAssay (NCATS), this text covers Potency and activity change, negative = cytotoxicity for 36 compounds.

Inconclusive results are not listed. Entries that show only a call come without a potency. Unmarked numbers belong to inactive results. The source made the active and inactive calls. Calls follow the shape of the dose curve; as a rule, active = well fitted cell-killing curve with a large enough effect; inconclusive = small, poorly fitted or top-dose-only effect, or effect the other way; inactive = flat fitted curve, though single readings scatter.
Potency is read from the fitted curve at half-maximal effect.

One experiment has as its system Es-2. The experiment is described as follows: Primary qHTS to identify gynecologic anti-cancer compounds using libraries of approved drugs and bioactive compounds (AID 1345084). Also: nearly all actives have a fitted effect of over 55% in size. The note with it: Gynecologic cancer cell panel viability, ATPlite luminescence, 48 h; series mostly up to 57.5 µM. The method in brief:
(§1)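 Cells, 1,000 per well, were allowed to settle for 16 h at 37 C before compound addition. Five concentrations were tested for 48 h, and viability was read by ATPlite luminescence after 15 min at room temperature.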
In the case of `CN[C@@H]1[C@@H](O)[C@@H](O[C@@H]2[C@@H](O)[C@H](O[C@H]3O[C@@H]([C@@H](C)NC)CC[C@H]3N)[C@@H](N)C[C@H]2N)OC[C@]1(C)O`, the Potency entry was “inactive”.

With `C[N+]1(C)[C@@H]2CC[C@H]1CC(OC(=O)C(O)c1ccccc1)C2` (stereo not given in full), the Potency entry is “inactive”.

Consider `CCNC(=O)[C@@H]1CCCN1C(=O)[C@H](CCCN=C(N)N)NC(=O)[C@H](CC(C)C)NC(=O)[C@@H](CC(C)C)NC(=O)[C@H](Cc1ccc(O)cc1)NC(=O)[C@H](CO)NC(=O)[C@H](Cc1c[nH]c2ccccc12)NC(=O)[C@H](Cc1cnc[nH]1)NC(=O)[C@@H]1CCC(=O)N1`, for which the Potency result was “inactive”.

Take `CC(CCC1(O)OC2CC3C4CC=C5CC(O[C@@H]6O[C@H](CO)[C@@H](O[C@@H]7O[C@H](CO)[C@@H](O)[C@H](O)[C@H]7O)[C@H](O)[C@H]6O[C@@H]6O[C@@H](C)[C@H](O)[C@@H](O)[C@H]6O)CCC5(C)C4CCC3(C)C2C1C)CO[C@@H]1O[C@H](CO)[C@@H](O)[C@H](O)[C@H]1O` (stereo not given in full): the activity change, negative = cytotoxicity is 5.5% [at 11.6 µM].

`CN([C@H]1c2cc(OCCCC(F)(F)F)ccc2OC(C)(C)[C@@H]1O)S(C)(=O)=O`: the Potency result is “inactive”.

With `Cn1c(NC[C@@H](N)Cc2ccccc2)nc(-c2ccncc2)c(-c2ccc3ccccc3c2)c1=O`, the Potency entry was “inactive”.

For the compound `CCCCC(=O)N(Cc1ccc(-c2ccccc2-c2nn[nH]n2)cc1)C(C(=O)O)C(C)C` (stereo not given), the Potency entry was “inactive”.

As to `Nc1nc(NCC2CCC(CNS(=O)(=O)c3cccc4ccccc34)CC2)nc2ccccc12` (stereo not given), the Potency entry is “inactive”.

With `COc1ccc(NS(=O)(=O)c2sc3ccc(Cl)cc3c2C)cc1N1CCNCC1`, the Potency result is “inactive”.

For `CCCCc1nc(Cl)c(CO)n1Cc1ccc(-c2ccccc2-c2nnn[nH]2)cc1`, the Potency result was “inactive”.

For `CCC(=O)c1cc(-c2ccc(Cl)cc2)n(-c2ccc(S(N)(=O)=O)cc2)c1C`, the Potency entry was “inactive”.

`Cc1nnsc1C(=O)Nc1ccc(-n2nc(C(F)(F)F)cc2C(F)(F)F)cc1`: the Potency result is “inactive”.

Take `Cc1cc(C)c(NC(=O)N(Cc2ccc3c(c2)Cc2ccccc2-3)C2CCCCCC2)c(C)c1`: the Potency result is “inactive”.

Turning to `Fc1ccccc1CNCc1ccc(-c2ccnc3[nH]ccc23)cc1`, the Potency entry was “inactive”.

In the case of `CN(Cc1ccc(C(=O)O)cc1)c1ccc(OCc2c(-c3c(Cl)cccc3Cl)noc2C2CC2)nc1C(F)(F)F`, the Potency entry was “inactive”.

On to `Cc1nc(C)c2c(n1)N(Cc1ccc(-c3ccccc3-c3nn[nH]n3)cc1)C(=O)CC2`, for which the Potency result was “inactive”.

For the compound `N#C[C@@H]1C[C@@H]2C[C@@H]2N1C(=O)[C@@H](N)C12CC3CC(CC(O)(C3)C1)C2`, the Potency entry is “inactive”.

Turning to `CCCCOc1ccc(-c2cncc(C(=O)NCc3cccnc3N3CCOCC3)c2)cc1Cl`, the Potency entry is “inactive”.

In the case of `CC[C@H]1OC(=O)[C@H](C)[C@@H](O[C@H]2C[C@@](C)(OC)[C@@H](O)[C@H](C)O2)[C@H](C)[C@@H](O[C@@H]2O[C@H](C)C[C@H](N(C)C)[C@H]2O)[C@](C)(O)C[C@@H](C)/C(=N/OCOCCOC)[C@H](C)[C@@H](O)[C@]1(C)O`, the Potency entry was “inactive”.

`C[C@@H](O[C@H]1OCCN(Cc2n[nH]nc2CN(C)C)[C@H]1c1ccc(F)cc1)c1cc(C(F)(F)F)cc(C(F)(F)F)c1`: the Potency entry was “inactive”.

Consider `Cc1cc(CN)cc(C)c1NC(=O)c1ccc(-c2cc(Cl)ccc2Cl)o1`, for which the Potency result was “inactive”.

As to `CCCCc1nc(C)c(CC(=S)N(C)C)c(=O)n1Cc1ccc(-c2ccccc2-c2nn[nH]n2)cc1`, the Potency entry was “inactive”.

Turning to `CC(=O)N1CCN([C@H]2CCN(C(=O)N(C)[C@H](C)c3cc(C(F)(F)F)cc(C(F)(F)F)c3)[C@@H](c3ccc(F)cc3C)C2)CC1`, the Potency result is “inactive”.

As for `CC1(C)SC2C(NC(=O)[C@H](C(=O)O)c3ccsc3)C(=O)N2C1C(=O)O` (stereo not given in full), the Potency result was “inactive”.

With `Cc1cc(C)c(-c2csc(NC(=O)c3ccccc3)n2)c(C)c1`, the Potency result is “inactive”.

For `COc1c(N2CC3CCCNC3C2)c(F)cc2c(=O)c(C(=O)O)cn(C3CC3)c12` (stereo not given), the Potency entry is “inactive”.

With `COc1cc(N2CCN(C(C)=O)CC2)ccc1Nc1ncc(Cl)c(Nc2ccc(N3CCN(C(C)=O)CC3)cc2OC)n1`, the Potency entry is “inactive”.

On to `CN(CC(=O)N(Cc1ccc(C2CCCCC2)cc1)c1ccc(C(=O)O)cc1)S(=O)(=O)c1c(F)c(F)c(F)c(F)c1F`, for which the Potency result was “inactive”.

As to `CO[C@@H]1[C@@H](O[C@H]2O[C@@H](C)[C@H](O[C@@H]3C[C@](C)(O)[C@H](O)[C@@H](C)O3)[C@@H](N(C)C)[C@@H]2O)[C@@H](CC=O)C[C@@H](C)[C@@H](O[C@H]2CC[C@H](N(C)C)[C@H](C)O2)/C=C/C=C/C[C@@H](C)OC(=O)C[C@H]1O`, the Potency result was “inactive”.

Take `Cc1cc(CS(=O)(=O)c2ccccc2)cc(OCc2ccc(CN3CCC[C@@H]3CO)cc2)c1`: the Potency result is “inactive”.

As to `Cc1ccn(-c2cc(Cl)ccc2[C@@H](Oc2cc(-c3ccc(C[C@H](N)C(=O)O)cc3)nc(N)n2)C(F)(F)F)n1`, the Potency result was “inactive”.

For a further experiment, the system named is HeLa. Described as above. The note with it: Gynecologic cancer cell panel viability, ATPlite luminescence, 48 h; series mostly up to 57.5 µM. The method in brief: as §1
As for `CN[C@@H]1[C@@H](O)[C@@H](O[C@@H]2[C@@H](O)[C@H](O[C@H]3O[C@@H]([C@@H](C)NC)CC[C@H]3N)[C@@H](N)C[C@H]2N)OC[C@]1(C)O`, the Potency result was “inactive”.

For `C[N+]1(C)[C@@H]2CC[C@H]1CC(OC(=O)C(O)c1ccccc1)C2` (stereo not given in full), the Potency result is “inactive”.

Turning to `O=C(c1ccc(F)c(F)c1Nc1ccc(I)cc1F)N1CC(O)([C@@H]2CCCCN2)C1`, the Potency result is “inactive”.

As for `CCNC(=O)[C@@H]1CCCN1C(=O)[C@H](CCCN=C(N)N)NC(=O)[C@H](CC(C)C)NC(=O)[C@@H](CC(C)C)NC(=O)[C@H](Cc1ccc(O)cc1)NC(=O)[C@H](CO)NC(=O)[C@H](Cc1c[nH]c2ccccc12)NC(=O)[C@H](Cc1cnc[nH]1)NC(=O)[C@@H]1CCC(=O)N1`, the Potency result is “inactive”.

As to `CC(CCC1(O)OC2CC3C4CC=C5CC(O[C@@H]6O[C@H](CO)[C@@H](O[C@@H]7O[C@H](CO)[C@@H](O)[C@H](O)[C@H]7O)[C@H](O)[C@H]6O[C@@H]6O[C@@H](C)[C@H](O)[C@@H](O)[C@H]6O)CCC5(C)C4CCC3(C)C2C1C)CO[C@@H]1O[C@H](CO)[C@@H](O)[C@H](O)[C@H]1O` (stereo not given in full), the activity change, negative = cytotoxicity is -13.3% [at 11.6 µM].

Consider `CN([C@H]1c2cc(OCCCC(F)(F)F)ccc2OC(C)(C)[C@@H]1O)S(C)(=O)=O`, for which the Potency result is “inactive”.

Consider `CC1(CO)CCCC2(C)C1C(OC(=O)c1ccccc1)C=C1C(=O)OCC12O` (stereo not given), for which the Potency result is “inactive”.

For `Cn1c(NC[C@@H](N)Cc2ccccc2)nc(-c2ccncc2)c(-c2ccc3ccccc3c2)c1=O`, the Potency result is “inactive”.

Turning to `CCCCC(=O)N(Cc1ccc(-c2ccccc2-c2nn[nH]n2)cc1)C(C(=O)O)C(C)C` (stereo not given), the Potency result was “inactive”.

Consider `Nc1nc(NCC2CCC(CNS(=O)(=O)c3cccc4ccccc34)CC2)nc2ccccc12` (stereo not given), for which the Potency entry was “inactive”.

In the case of `COc1ccc(NS(=O)(=O)c2sc3ccc(Cl)cc3c2C)cc1N1CCNCC1`, the Potency entry was “inactive”.

On to `CCCCc1nc(Cl)c(CO)n1Cc1ccc(-c2ccccc2-c2nnn[nH]2)cc1`, for which the Potency entry is “inactive”.

Regarding `CCC(=O)c1cc(-c2ccc(Cl)cc2)n(-c2ccc(S(N)(=O)=O)cc2)c1C`, the Potency result was “inactive”.

With `Cc1cc(N=Nc2ccc(S(=O)(=O)Nc3ccccn3)cc2)c(N)cc1O`, the Potency was 4.47 µM (active).

In the case of `Cc1nnsc1C(=O)Nc1ccc(-n2nc(C(F)(F)F)cc2C(F)(F)F)cc1`, the Potency result was “inactive”.

Turning to `Cc1cc(C)c(NC(=O)N(Cc2ccc3c(c2)Cc2ccccc2-3)C2CCCCCC2)c(C)c1`, the Potency result was “inactive”.

For `Fc1ccccc1CNCc1ccc(-c2ccnc3[nH]ccc23)cc1`, the Potency result was “inactive”.

Consider `CN(Cc1ccc(C(=O)O)cc1)c1ccc(OCc2c(-c3c(Cl)cccc3Cl)noc2C2CC2)nc1C(F)(F)F`, for which the Potency entry is “inactive”.

Regarding `Cc1nc(C)c2c(n1)N(Cc1ccc(-c3ccccc3-c3nn[nH]n3)cc1)C(=O)CC2`, the Potency result was “inactive”.

As for `N#C[C@@H]1C[C@@H]2C[C@@H]2N1C(=O)[C@@H](N)C12CC3CC(CC(O)(C3)C1)C2`, the Potency entry is “inactive”.

For the compound `CS(=O)(=O)c1ccc(-c2cn3ccccc3n2)cc1`, the Potency was 12.6 µM (active).

Turning to `CCCCOc1ccc(-c2cncc(C(=O)NCc3cccnc3N3CCOCC3)c2)cc1Cl`, the Potency result was “inactive”.

On to `CC[C@H]1OC(=O)[C@H](C)[C@@H](O[C@H]2C[C@@](C)(OC)[C@@H](O)[C@H](C)O2)[C@H](C)[C@@H](O[C@@H]2O[C@H](C)C[C@H](N(C)C)[C@H]2O)[C@](C)(O)C[C@@H](C)/C(=N/OCOCCOC)[C@H](C)[C@@H](O)[C@]1(C)O`, for which the Potency result was “inactive”.

`C[C@@H](O[C@H]1OCCN(Cc2n[nH]nc2CN(C)C)[C@H]1c1ccc(F)cc1)c1cc(C(F)(F)F)cc(C(F)(F)F)c1`: the Potency result is “inactive”.

As for `Cc1cc(CN)cc(C)c1NC(=O)c1ccc(-c2cc(Cl)ccc2Cl)o1`, the Potency result was “inactive”.

With `CCCCc1nc(C)c(CC(=S)N(C)C)c(=O)n1Cc1ccc(-c2ccccc2-c2nn[nH]n2)cc1`, the Potency entry was “inactive”.

For the compound `CC(=O)N1CCN([C@H]2CCN(C(=O)N(C)[C@H](C)c3cc(C(F)(F)F)cc(C(F)(F)F)c3)[C@@H](c3ccc(F)cc3C)C2)CC1`, the Potency entry was “inactive”.

Turning to `CC1(C)SC2C(NC(=O)[C@H](C(=O)O)c3ccsc3)C(=O)N2C1C(=O)O` (stereo not given in full), the Potency entry was “inactive”.

Consider `Cc1cc(C)c(-c2csc(NC(=O)c3ccccc3)n2)c(C)c1`, for which the Potency entry is “inactive”.

For `COc1c(N2CC3CCCNC3C2)c(F)cc2c(=O)c(C(=O)O)cn(C3CC3)c12` (stereo not given), the Potency result is “inactive”.

With `CO[C@@H]1[C@@H](O[C@H]2O[C@@H](C)[C@H](O[C@@H]3C[C@](C)(O)[C@H](O)[C@@H](C)O3)[C@@H](N(C)C)[C@@H]2O)[C@@H](CC=O)C[C@@H](C)[C@@H](O[C@H]2CC[C@H](N(C)C)[C@H](C)O2)/C=C/C=C/C[C@@H](C)OC(=O)C[C@H]1O`, the Potency entry was “inactive”.

Consider `CC1OC2O[C@H]3[C@@H](OCC(O)[C@H]3O)OC(=O)C34CCC(C)(C)CC3C3=CCC5C6(C)CC(O)C(OC7OC(CO)C(O)C(O)C7O[C@@H]7OC[C@H](OC(=O)CC(C)(O)CC(=O)OC1C(OC1OCC(O)C(O)C1O)C2O)[C@@H](O)[C@H]7O)C(C)(CO)C6CCC5(C)C3(C)CC4` (stereo not given in full), for which the Potency result was “inactive”.

Take `Cc1cc(CS(=O)(=O)c2ccccc2)cc(OCc2ccc(CN3CCC[C@@H]3CO)cc2)c1`: the Potency entry was “inactive”.

For the compound `Cc1ccn(-c2cc(Cl)ccc2[C@@H](Oc2cc(-c3ccc(C[C@H](N)C(=O)O)cc3)nc(N)n2)C(F)(F)F)n1`, the Potency entry is “inactive”.
